Experimental data: PubChem BioAssay (NCATS)
Several values for one entry are separate records, joined by “and”; a condition that tells them apart may be missing. Equal values may be shown once. Records with an inconclusive call do not appear. A call without a number means that no potency is given here. Activity calls are given as the source filed them. Unless noted, the call rests on the fitted dose curve.

How the values were obtained:
[1] = qHTS for Inhibitors of the Functional Ribonucleoprotein Complex (vRNP) of Lassa (LASV) Arenavirus: Viability assay - alamar blue signal for LASV Primary Screen (AID 1347083; calls by dose curve; tested in HEK293 reporter line; further: potency means the concentration at half of the fitted maximal effect; nearly all actives have a fitted effect of over 80% in size)
[2] = target: Nucleoprotein (Lymphocytic choriomeningitis virus (strain Armstrong)) (UniProt P09992); test: qHTS for Inhibitors of the Functional Ribonucleoprotein Complex (vRNP) of Lymphocytic Choriomeningitis Arenaviruses (LCMV): LCMV Primary Screen - GLuc reporter signal (AID 1347086); further: nearly all actives have a fitted effect of over 70% in size; further: potency means the concentration at half of the fitted maximal effect
[3] = Primary qHTS to identify inhibitors of SARS-CoV-2 cell entry (AID 1645846); details: activity change, negative = inhibition: at 57.1 µM (top of the series) unless noted; further: nearly all actives have a fitted effect of over 45% in size; further: potency means the concentration at half of the fitted maximal effect
Summary of the method: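 Entry measured by luciferase signal 48 h after adding SARS-CoV-2-S pseudotyped MLV particles to HEK293-ACE2 cells preincubated 1 h with compounds. Normalisation: bald particles and spike particles.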

[4] = qHTS for Inhibitors of the Functional Ribonucleoprotein Complex (vRNP) of Lymphocytic Choriomeningitis Arenaviruses (LCMV): Viability assay - alamar blue signal for LCMV Primary Screen (AID 1347085; calls by dose curve; tested in HEK293 reporter line; further: nearly all actives have a fitted effect of over 80% in size; further: potency means the concentration at half of the fitted maximal effect)
[5] = Cytotoxicity counterscreen for inhibitors of SARS-CoV-2 cell entry (AID 1645845); further: nearly all actives have a fitted effect of over 50% in size; further: potency means the concentration at half of the fitted maximal effect
Summary of the method: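 Expi293F/hACE2 cells seeded overnight; cpd pin-transferred in DMSO, 1 h preincubation, + media, 48 h 37 C 5% CO2; ATPLite 1step luminescence; normalized to cells and no cells.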

[6] = Confirmatory qHTS to identify inhibitors of SARS-CoV-2 cell entry (AID 1645844); further: potency means the concentration at half of the fitted maximal effect; nearly all actives have a fitted effect of over 45% in size
Summary of the method: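 HEK293-ACE2 cells (Expi293F stably expressing human ACE2) were pretreated with compounds for 1 hr at 37C, then infected with MLV-based particles carrying Wuhan-Hu-1 spike (C-terminal 19-aa truncation). Luciferase luminescence read after 48 hr; normalized to spike PP (100%) and bald PP (0%).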

[7] = VSVG counterscreen qHTS to identify inhibitors of SARS-CoV-2 cell entry (AID 1645847); further: potency means the concentration at half of the fitted maximal effect; nearly all actives have a fitted effect of over 65% in size
Summary of the method: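 Luminescence read after 48 h infection at 37 C with VSV-G-pseudotyped MLV particles, following 1 h compound exposure of Expi293F cells stably expressing human ACE2; scaled between bald particle and VSV-G particle wells.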

[8] = Inducers of the Endoplasmic Reticulum Stress Response (ERSR) in human glioma: Validation (AID 504836; active means well fitted curve in the direction sought with a large enough effect)
Summary of the method: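 Stably transfected U87-MG human glioma cells carrying a GRP78-based luminescent sensor were seeded at 1000 cells/well, pin-dosed with compounds and incubated 16 h. Luciferase reagent was then added, and end-point luminescence was read after 10 min at room temperature.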

[9] = Primary qHTS for inhibitors of SARS-S pseudo-typed particle cell entry (AID 1479145); further: nearly all actives have a fitted effect of over 45% in size
[10] = Primary qHTS for Huh7 cytotoxicity: counterscreen for inhibitors of MERS-S pseudotyped particle cell entry (AID 1479147); details: outcome: dose series up to 57.1 µM unless noted
[11] = Primary qHTS for inhibitors of MERS-S pseudo-typed particle cell entry (AID 1479149); further: nearly all actives have a fitted effect of over 60% in size
[12] = Primary qHTS for Vero E6 cytotoxicity: counterscreen for inhibitors of SARS-S pseudo-typed particle cell entry (AID 1479150); details: outcome: dose series up to 57.1 µM unless noted
[13] = target: Bile acid receptor (Homo sapiens) (UniProt Q96RI1); test: qHTS assay for small molecule agonists of farnesoid X receptor signaling (AID 588527); details: HEK293T FXR-UAS-bla, beta-lactamase ratio, 16 h; activation: stronger effect = higher value
Summary of the method: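 Read-out: beta-lactamase reporter fluorescence with CCF4 substrate in GeneBLAzer FXR-UAS-bla HEK293T cells, after 16 h compound exposure at 37 C. Response scaled between DMSO basal (0%) and chenodeoxycholic acid at 100 uM (100%).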

[14] = target: Peroxisome proliferator-activated receptor delta (Homo sapiens) (UniProt Q03181); test: qHTS assay for small molecule agonists of peroxisome proliferator-activated receptor delta signaling (AID 588534)
Summary of the method: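 Cells carrying a PPAR-delta beta-lactamase reporter were treated with compounds for 18 h at 37 °C in agonist mode. CCF4 fluorescence was read after 2 h; EC50 and efficacy from Hill fits.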

Nucleoprotein (Lymphocytic choriomeningitis virus (strain Armstrong)), sequence (P09992 whole entry, looked up): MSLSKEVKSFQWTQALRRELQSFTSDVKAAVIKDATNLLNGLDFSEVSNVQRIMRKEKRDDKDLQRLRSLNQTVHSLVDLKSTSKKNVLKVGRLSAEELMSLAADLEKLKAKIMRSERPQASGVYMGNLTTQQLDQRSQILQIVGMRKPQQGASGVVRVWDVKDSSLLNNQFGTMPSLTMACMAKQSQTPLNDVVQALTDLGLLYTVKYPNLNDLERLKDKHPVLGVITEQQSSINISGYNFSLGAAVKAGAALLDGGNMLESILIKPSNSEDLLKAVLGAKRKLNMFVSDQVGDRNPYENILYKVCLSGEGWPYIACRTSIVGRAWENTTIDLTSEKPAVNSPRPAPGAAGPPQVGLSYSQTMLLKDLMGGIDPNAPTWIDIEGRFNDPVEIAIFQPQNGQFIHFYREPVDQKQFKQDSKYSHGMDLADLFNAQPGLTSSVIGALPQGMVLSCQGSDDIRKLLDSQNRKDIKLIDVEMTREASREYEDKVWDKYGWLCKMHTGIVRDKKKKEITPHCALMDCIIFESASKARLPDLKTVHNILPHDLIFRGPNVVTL
Bile acid receptor (Homo sapiens), sequence (Q96RI1 whole entry, looked up): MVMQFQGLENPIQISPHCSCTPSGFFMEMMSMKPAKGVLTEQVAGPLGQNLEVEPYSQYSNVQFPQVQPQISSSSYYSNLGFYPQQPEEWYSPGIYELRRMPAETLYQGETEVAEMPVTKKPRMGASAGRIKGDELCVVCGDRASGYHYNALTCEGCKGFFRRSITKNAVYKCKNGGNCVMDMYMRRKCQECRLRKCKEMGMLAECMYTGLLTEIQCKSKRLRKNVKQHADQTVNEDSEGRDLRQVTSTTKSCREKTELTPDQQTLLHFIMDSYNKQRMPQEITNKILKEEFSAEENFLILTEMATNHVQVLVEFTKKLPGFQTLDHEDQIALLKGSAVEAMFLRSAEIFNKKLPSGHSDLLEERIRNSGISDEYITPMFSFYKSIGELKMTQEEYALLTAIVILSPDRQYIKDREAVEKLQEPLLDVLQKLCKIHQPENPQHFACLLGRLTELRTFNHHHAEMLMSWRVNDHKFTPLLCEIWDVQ
Peroxisome proliferator-activated receptor delta (Homo sapiens), sequence (Q03181 whole entry, looked up): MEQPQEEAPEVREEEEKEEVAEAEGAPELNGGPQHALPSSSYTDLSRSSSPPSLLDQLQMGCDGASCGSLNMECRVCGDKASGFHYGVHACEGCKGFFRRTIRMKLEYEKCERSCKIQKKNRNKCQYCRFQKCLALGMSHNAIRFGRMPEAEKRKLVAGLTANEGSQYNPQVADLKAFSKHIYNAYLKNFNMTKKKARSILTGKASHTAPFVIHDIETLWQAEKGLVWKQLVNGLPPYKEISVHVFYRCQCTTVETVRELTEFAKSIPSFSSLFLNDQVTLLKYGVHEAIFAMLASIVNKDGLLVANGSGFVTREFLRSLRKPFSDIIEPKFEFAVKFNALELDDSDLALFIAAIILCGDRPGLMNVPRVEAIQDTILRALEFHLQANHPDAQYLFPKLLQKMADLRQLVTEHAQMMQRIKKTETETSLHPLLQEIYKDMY

With `O=C(Nc1cccc(Br)c1)c1cccc(S(=O)(=O)N2CCCCCC2)c1` the Potency [1] was 24.3 µM (active), the Potency [2] was 15.3 µM (active) and the Potency [3] was 31.6 µM (active).

In the case of `CCCCC[C@H]1CCCCC[C@@H](O)C[C@H](O)[C@H](O)/C=C/C(=O)O1`, the Potency [4] was “inactive”.

With `Cn1cc(C2=C(c3c4n(c5ccccc35)CCC(CN)C4)C(=O)NC2=O)c2ccccc21` (configuration not stated) the Potency [1] was 17.2 µM (active), the activity change, negative = cytotoxicity [5] was -8.45% [at 11.3 µM] (inactive) and the activity change, negative = inhibition [3] was -9.15% [at 11.3 µM].

With `COCCOc1ccc2c(c1)ncn2-c1ccc2cccc(N3CCC(N)CC3)c2n1` the Potency [1] was 24.3 µM (active), the Potency [2] was “inactive” and the Potency [3] was 12.6 µM (active).

For `CS(=O)(=O)N1CCc2c(-c3cnc(N)nc3)nc(N3CCOCC3)nc21`, the Potency [1] was 0.273 µM (active), the Potency [2] was “inactive” and the Potency [5] was 3.55 µM (active).

In the case of `Cc1ccc(NC(=O)c2cccc(N(C)C)c2)cc1NC(=O)c1ccc(O)cc1`, the Potency [1] was 12.2 µM (active), the Potency [5] was “inactive” and the Potency [3] was “inactive”.

For `Cc1cc(C(=O)N2CCN(c3cccc(Cl)c3)CC2)n(-c2ccccc2)n1`, the Potency [1] was 0.611 µM (active), the Potency [2] was 6.85 µM (active) and the Potency [6] was 6.81 µM (active). The Potency [5] was “inactive” and the Potency [7] was 3.41 µM (active).

With `COc1ccc(C=Cc2cc(OC)c(OC)c(OC)c2)cc1NC(=O)[C@H](N)CO` the Potency [1] was 0.0022 µM (active), the Potency [2] was “inactive” and the activity change, negative = inhibition [3] was -66.1%.

In the case of `CC(C)(C)c1nc2c3cc[nH]c(=O)c3c3cc(F)ccc3c2[nH]1`, the Potency [4] was “inactive”, the Potency [2] was “inactive” and the Potency [6] was 1.71 µM (active). For the same molecule, the Potency [5] was “inactive”.

For `Cc1ccc(S(=O)(=O)/C=C/C#N)cc1`, the outcome [8] was “inactive” and the Potency [4] was “inactive”.

With `N#Cc1cc([N+](=O)[O-])c2sc(C(N)=O)[n+]([O-])c2c1` the outcome [8] was “inactive”, the Potency [4] was “inactive” and the Potency [2] was “inactive”.

In the case of `CC(=O)OC[C@@H]1O[C@@H](n2ccc(=O)[nH]c2=O)[C@H](OC(C)=O)[C@H]1OC(C)=O`, the Potency [4] was 4.85 µM (active), the Potency [2] was 7.69 µM (active) and the Potency [9] was “inactive”. The outcome [10] was “inactive”, the Potency [11] was “inactive” and the outcome [12] was “inactive”. The Potency [5] was “inactive” and the activity change, negative = inhibition [3] was -39.7%.

With `COC1CC2C=C(C)C=CC=CC(=O)NC(c3ccccc3)CC=CCCC(O)CC(=O)C2=C1O` (configuration not stated) the Potency [4] was “inactive” and the Potency [2] was “inactive”.

In the case of `COc1ccc(-c2cc(=O)c3c(O)cc(O[C@@H]4O[C@H](CO[C@@H]5O[C@@H](C)[C@H](O)[C@@H](O)[C@@H]5O)[C@@H](O)[C@H](O)[C@@H]4O)cc3o2)cc1O`, the Potency [2] was 10.9 µM (active).

In the case of `COc1ccc(Cn2ccc3ccc(C(=O)NO)cc32)cc1`, the Potency [2] was “inactive” and the Potency [5] was “inactive”.

With `CCCCCCCCc1ccc(CCC(N)(CO)CO)cc1` the Potency [4] was “inactive”, the Potency [2] was “inactive” and the Potency [5] was 7.08 µM (active) and 25.1 µM (active). For the same molecule, the Potency [3] was 8.91 µM (active).

For `Cc1cccc(O)c1C`, the activation [13] was -0.773% (inactive), the Potency [14] was “inactive” and the Potency [4] was “inactive”. The Potency [2] was “inactive”.

For `C=CC(=O)N1CCC[C@@H](n2nc(-c3ccc(Oc4ccccc4)cc3)c3c(N)ncnc32)C1`, the Potency [4] was 21.7 µM (active), the Potency [5] was “inactive” and the Potency [3] was “inactive”.
